{
  "source": "PubChem BioAssay (NCATS)",
  "note": "Inconclusive results are not listed. Values without a mark were called inactive. Calls follow the shape of the dose curve; as a rule, active = well fitted inhibition curve with a large enough effect; inconclusive = small, poorly fitted or top-dose-only effect; inactive = flat fitted curve, though single readings scatter. % is scaled to controls: 0 for no effect and ±100 for the full control effect.",
  "data": [
    {"target": "Voltage-gated inwardly rectifying potassium channel KCNH2 (Homo sapiens) (UniProt Q12809)", "sequence (Q12809 whole entry, looked up)": "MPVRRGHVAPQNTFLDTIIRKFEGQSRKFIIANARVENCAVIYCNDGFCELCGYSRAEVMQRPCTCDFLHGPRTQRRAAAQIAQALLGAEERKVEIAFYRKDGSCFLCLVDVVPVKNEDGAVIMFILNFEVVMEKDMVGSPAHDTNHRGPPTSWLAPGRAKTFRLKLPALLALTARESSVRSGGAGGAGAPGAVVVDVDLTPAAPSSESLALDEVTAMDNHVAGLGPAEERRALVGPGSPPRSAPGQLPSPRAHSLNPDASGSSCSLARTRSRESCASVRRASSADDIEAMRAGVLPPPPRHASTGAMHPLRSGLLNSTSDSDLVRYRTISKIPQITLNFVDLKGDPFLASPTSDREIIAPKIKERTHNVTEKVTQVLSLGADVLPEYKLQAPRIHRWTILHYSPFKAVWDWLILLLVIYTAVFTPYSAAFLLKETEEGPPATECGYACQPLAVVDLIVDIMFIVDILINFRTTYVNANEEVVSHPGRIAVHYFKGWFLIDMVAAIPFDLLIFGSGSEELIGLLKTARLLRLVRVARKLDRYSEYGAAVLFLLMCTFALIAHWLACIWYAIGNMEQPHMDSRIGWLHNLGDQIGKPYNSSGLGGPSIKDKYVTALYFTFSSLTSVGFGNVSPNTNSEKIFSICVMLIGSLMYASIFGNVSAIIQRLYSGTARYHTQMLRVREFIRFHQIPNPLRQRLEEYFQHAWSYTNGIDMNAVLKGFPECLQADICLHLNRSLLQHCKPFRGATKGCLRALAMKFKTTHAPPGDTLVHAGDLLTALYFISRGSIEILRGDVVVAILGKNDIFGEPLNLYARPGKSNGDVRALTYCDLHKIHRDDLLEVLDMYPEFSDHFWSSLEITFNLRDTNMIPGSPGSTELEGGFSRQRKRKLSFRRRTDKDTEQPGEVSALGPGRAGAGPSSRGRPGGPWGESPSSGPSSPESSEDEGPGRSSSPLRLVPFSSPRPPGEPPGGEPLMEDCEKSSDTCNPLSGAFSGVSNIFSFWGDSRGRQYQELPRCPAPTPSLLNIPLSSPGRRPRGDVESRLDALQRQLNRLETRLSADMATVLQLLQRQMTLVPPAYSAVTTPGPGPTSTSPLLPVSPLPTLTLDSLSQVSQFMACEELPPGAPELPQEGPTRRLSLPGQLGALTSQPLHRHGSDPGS", "assay": "qHTS Assay for Small Molecule Inhibitors of the Human hERG Channel Activity (AID 588834);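 also: top concentration of the series differs between compounds; lower thallium flux fluorescence means stronger hERG block; nearly all actives have a fitted effect of over 50% in size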", "conditions": "U2OS BacMam hERG, FluxOR thallium flux fluorescence; series mostly up to 46.1 µM; activity change, negative = inhibition: at the top concentration", "in_short": "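hERG block measured as reduced thallium-dye (FluxOR) fluorescence after stimulation buffer addition, read over 2 min. Cells were hERG-BacMam-transduced U2OS exposed to compound ~10 min […]; concentration-response fitted with Hill equation for AC50.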", "values": [
      {"smiles": "CC(=O)OCC(=O)[C@@]1(O)CC[C@H]2[C@@H]3CCC4=CC(=O)C=C[C@]4(C)[C@H]3[C@@H](O)C[C@@]21C", "activity change, negative = inhibition": "4.27%"},
      {"smiles": "CCCC(=O)Nc1ccc(OCC(O)CNC(C)C)c(C(C)=O)c1", "note": "(stereo not given)", "activity change, negative = inhibition": "-7.96% [at 20.6 µM]"},
      {"smiles": "CC1=C(C(=O)O)N2C(=O)[C@@H](NC(=O)[C@H](N)c3ccc(O)cc3)[C@H]2SC1", "activity change, negative = inhibition": "5.53% [at 20.6 µM]"},
      {"smiles": "CC1(C)O[C@@H]2C[C@H]3[C@@H]4C[C@H](F)C5=CC(=O)CC[C@]5(C)[C@H]4[C@@H](O)C[C@]3(C)[C@]2(C(=O)CO)O1", "activity change, negative = inhibition": "-7.69% [at 20.6 µM]"},
      {"smiles": "O=c1[nH]c(=O)n([C@H]2C[C@H](O)[C@@H](CO)O2)cc1C(F)(F)F", "activity change, negative = inhibition": "6%"}
    ]}
  ]
}
